Experimental findings from PubChem BioAssay (NCI) are described below.

This is part of a sample that, as a whole, favours compounds with a hit. Of some 83,000 tested, about 20% had one in any assay.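 Each cell line was grown in a 96-well plate and treated with one concentration of compound for 48 hours. Values below 10 were considered active.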 Calls of active or inactive are those of the source.

The assay deals with HL-60(TB) leukemia. The assay is described as follows: NCI-60 one-dose screen, 48 h (100 = growth as untreated, 0 = no growth, -100 = all killed). Particulars: 10 µM unless noted.
As for `O=C(CCCCCCN1CC(=O)N2[C@@H](c3cccc(Cl)c3)c3[nH]c4ccccc4c3C[C@H]2C1=O)NO`, the growth was 8.21% (active).

On to `O=C(COc1ccc(/C=C2\C(=O)Nc3cc(Cl)ccc32)cc1)Nc1ccc(Cl)cc1`, for which the growth was 61% (inactive).

For `O=C(NNc1nc2cc(F)ccc2n2c(CO)ccc12)c1cnccn1`, the growth is -27.4% (active).

With `COc1cc2cc(Oc3ccc(NC(=O)c4cccc(C(F)(F)F)c4)cc3)c(C)nc2cc1OCCN1CCCCC1`, the growth was -51.6% (active).
